Experimental data reported in PubChem BioAssay AID2517 (National Center for Advancing Translational Sciences (NCATS), 2010).
Several values for one entry are separate records, joined by “and”; a condition that tells them apart may be missing. Equal entries are not always repeated. The campaign covered roughly 350,000 compounds. About 1,200 (0.34%) were called active. About 3% were inconclusive and are not listed. The call rests on the fitted dose curve; in most records, active means well fitted inhibition curve with a large enough effect; inconclusive means small, poorly fitted or top-dose-only effect; inactive means no such curve, though single readings can be large or run the other way. The list comes from a sample in which actives are over-represented; it also holds similar structures and randomly drawn compounds. Some compounds were tested as several samples or in several runs, with calls that do not always agree.

What follows are molecules tested against DNA repair nuclease/redox regulator APEX1 (Homo sapiens) (UniProt P27695) (assay: qHTS Assay for Inhibitors of the Human Apurinic/apyrimidinic Endonuclease 1 (APE1)). Conditions: recombinant APE1, TAMRA/BHQ-2 abasic DNA cleavage fluorescence; activity change, negative = inhibition: at 65.8 µM (top of the series).
Chain of DNA repair nuclease/redox regulator APEX1 (Homo sapiens) (P27695 whole entry, looked up): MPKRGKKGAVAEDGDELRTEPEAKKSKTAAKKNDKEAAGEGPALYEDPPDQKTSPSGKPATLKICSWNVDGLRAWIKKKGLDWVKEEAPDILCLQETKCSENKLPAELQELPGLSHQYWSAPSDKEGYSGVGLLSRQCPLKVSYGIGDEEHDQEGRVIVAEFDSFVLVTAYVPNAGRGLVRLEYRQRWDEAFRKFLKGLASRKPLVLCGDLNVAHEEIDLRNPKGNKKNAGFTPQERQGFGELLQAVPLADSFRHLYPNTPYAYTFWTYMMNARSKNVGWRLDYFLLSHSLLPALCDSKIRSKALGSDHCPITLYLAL
Text: The apurinic/apyrimidinic endonuclease APE1 is the primary mammalian enzyme responsible for the removal of abasic (or AP) sites in DNA and functions centrally in the base excision DNA repair (BER) pathway. […] Thus, targeting APE1 could improve the efficacy of current treatment paradigms by promoting selective sensitization or protection of diseased and normal cells, respectively.
Inhibition of APE1 activity was screened by utilizing double-stranded short substrate containing tetrahydrofuran (THF) abasic site labeled with rhodamine-type fluorophore (TAMRA) at the 5'-end and with non-fluorescent Black Hole Quencher-2 (BHQ-2) at the opposing 3'-end. An increase in the fluorescence intensity due to incision of the abasic site by APE1 was used to measure the enzyme activity.
NIH Chemical Genomics Center [NCGC]
NIH Molecular Libraries Probe Centers Network [MLPCN]
Assay Provider: David M. Wilson, III, National Institute on Aging, NIH
Three uL of enzyme solution (0.75 nM APE1 final concentration) was dispensed to 1536-well Greiner black solid bottom plates. […] The plates were incubated for 15 min at room temperature, and then 1 uL of substrate solution (50 nM final concentration of TAMRA/BHQ-2) was added to start the reaction. The plates were immediately transferred into ViewLux High-throughput CCD imager (Perkin-Elmer) in order to measure the reaction progress in kinetic mode (three reads every 60 seconds) using 525 nm excitation and 598 nm emission fluorescence protocol. The fluorescence intensity difference between the third and the first time points was used to compute reaction progress. Results were normalized to buffer only columns and NSC13755 positive controls and negative control DMSO treated wells.
Further: nearly all actives have a fitted effect of over 55% in size.
Potency means the concentration at half of the fitted maximal effect.
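Wherever activity change, negative = inhibition is given: plate controls were vehicle for no effect and reference inhibitor for full effect.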

Row | SMILES | activity change, negative = inhibition | Potency
1 | OC[C@H]1O[C@@H](n2cnc3c(N[C@H]4CC5CCC4C5)ncnc32)[C@H](O)[C@@H]1O (some centres undefined) | 13.8% (inactive) | 
2 | O=C(c1ccncc1)N1CCC2(CCN(Cc3cc(C(F)(F)F)cc(C(F)(F)F)c3)CC2)CC1 | 2.27% (inactive) | 
3 | CC(C)=CCN1CCC2(CCc3ccccc32)CC1 | -0.233% (inactive) | 
4 | Cc1cc(C)cc(OCC(=O)NC(C)c2ccccc2)c1 (centres undefined) | -52.8% (active) | 
5 | CCOC(=O)c1ccc[n+](CC(=O)Nc2ccccc2OC(F)F)c1 | 0.0835% (inactive) | 
6 | O=c1nc2s/c(=C\c3ccco3)c(=O)n2nc1Cc1ccccc1 |  | 4.47 µM (active)
7 | O=c1ccc2c(-c3ccccc3S(=O)(=O)O)c3ccc(O)c(O)c3oc-2c1O |  | 0.0947 µM (active)
8 | O=C(CCNC(=O)c1ccccc1Cl)NN=Cc1ccco1 | -5.79% (inactive) | 
9 | Cc1ccc(Br)cc1 | -0.853% (inactive) | 
10 | C[C@H]1COC(=O)[C@H](CC(=O)OC(C)(C)C)C/C=C\C[C@@H](CC(=O)N[C@H](CO)Cc2ccccc2)C(=O)N1 | 4.54% (inactive) | 
11 | Cn1c(SCC(=O)N/N=C/c2ccc(O)c(O)c2)nc2ccccc21 | -9.26% (inactive) | 
12 | CCC[C@@H]1C[C@@]1(CCC)C(NS(=O)(=O)c1cccc2cccnc12)c1ccc(Cl)cc1 (some centres undefined) | 14.7% (inactive) | 
13 | Cc1ccc(OCCCC(=O)NC(C)c2ccccc2)c(C)c1 (centres undefined) | 0.614% (inactive) | 
14 | O=C(CCC1CCCN(C(=O)c2ccc(F)c(F)c2)C1)N1CCN(c2ccccn2)CC1 (centres undefined) | 5.21% (inactive) | 
15 | CC(C)(C)OC(=O)C[C@@H]1C/C=C\C[C@H](CC(=O)N[C@@H](CO)Cc2ccccc2)C(=O)N[C@H](Cc2ccccc2)COC1=O | -4.67% (inactive) | 
16 | COc1ccc(-c2oc3cc(OC)ccc3c2C(=O)c2ccc(C#N)cc2)cc1 | -7.81% (inactive) | 
17 | CC(C)=CCC[C@]1(C)[C@@H](CC=C(C)C)C[C@@]2(CC=C(C)C)C(=O)[C@]1(C(=O)C(C)C)C(=O)C(CC=C(C)C)=C2O | -2.28% (inactive) | 
18 | CC(=O)Oc1c2c(c3c(c1CC=C(C)C)O[C@@]14C(=CC5CC1C(C)(C)OC4(C/C=C(\C)C(=O)O)C5=O)C3=O)OC(C)(CCC=C(C)C)C=C2 (some centres undefined) | -5.43% (inactive) | 
19 | COc1ccc(/C=C(\C#N)C(=O)OCC(=O)N(C)C2CCS(=O)(=O)C2)cc1 (centres undefined) | -0.493% (inactive) | 
20 | COC(=O)[C@@]1(Cc2ccc(F)cc2)[C@@H]2[C@@H](CC(=O)[C@H]2CC(=O)C(=O)N2CCCC2)CN1C(=O)c1ccccc1 | -5.41% (inactive) | 
21 | C=CC1=C2C=C(C3CC3)N(CC(C)C)C=C2C(=O)C(C)(OC(=O)c2ccco2)C1=O (centres undefined) | -5.75% [at 12.4 µM] (inactive) | 
22 | CC[C@H](C)[C@@H](NC(=O)O[C@@H]1C(=O)c2cc(OC)ccc2O[C@H]1c1cccc(OC)c1)C(=O)OC | -2.71% (inactive) | 

Row | SMILES | activity change, negative = inhibition | Potency
23 | CC1CCCN(C(=O)c2cc(-c3ccco3)nc3ccccc23)C1 (centres undefined) | 17.7% (inactive) | 
24 | Cc1ccc(CCC(=O)Nc2ncc(Cc3cc(Cl)ccc3Cl)s2)o1 | -4.89% (inactive) | 
25 | CC1(C)C=CC(=O)[C@]2(C)C1CC(=O)[C@]1(C)C2CC[C@@]2(C)C(c3ccoc3)OC(=O)C3OC321 (some centres undefined) | 0.648% (inactive) | 
26 | Cc1ccccc1NC(=O)CN1C(=O)N/C(=C\c2cccn2-c2cccc(C(=O)O)c2)C1=O |  | 3.16 µM (active)
27 | COc1ccc(/C=C/NC(=O)c2ccc(OC)cc2)cc1 | 3.93% [at 12.4 µM] (inactive) | 
28 | COc1cc([C@H](Cc2ccccc2)NC(C)=O)oc(=O)c1 |  | 28.2 µM (active)
29 | CNS(=O)(=O)c1cccc(C(=O)OCC(=O)N2c3ccccc3NC(=O)C2(C)C)c1 |  | 15 µM (active)
30 | S=C(NCCCc1cnc[nH]1)NCCCN(Cc1ccc(Cl)c(Cl)c1)c1ccc(Br)cn1 | -1.31% (inactive) | 
31 | O=c1c(-c2ccc(F)cc2)nc2cnc(N3CCNCC3)nc2n1Cc1cccs1 | 12.1% (inactive) | 
32 | COc1ccc2[nH]c3c(C)c4cc[n+](C)cc4c(C)c3c2c1 |  | 12.6 µM (active)
33 | Oc1cc(O)c2c(c1)OC(c1ccc(O)c(O)c1)C(O)C2 (centres undefined) |  | inactive and 3.16 µM (active)
34 | CC[C@@]12C=C(/C=C/c3ccccc3)[C@](CC)(C1)[C@H](c1ccccc1)CC2=O | 17.2% (inactive) | 
35 | C=C(C(C)=O)C(O)c1ccc([N+](=O)[O-])cc1 (centres undefined) | -1.09% (inactive) | 
36 | CN(C(=O)COC(=O)c1cc(-c2ccco2)nc2ccccc12)C1CCS(=O)(=O)C1 (centres undefined) |  | 7.94 µM (active)
37 | COCCNc1ncnc2ccc(-c3cccnc3)cc12 | -1.42% (inactive) | 
38 | Cc1cc(C)c2nc(-c3ccco3)cc(C(=O)O)c2c1 |  | 7.08 µM (active)
39 | C=CCNc1oc(-c2cccnc2)nc1C#N | 24.9% (inactive) | 
40 | COc1ccc(-c2nc3c(c4c2C[C@H](c2ccccc2)OC4)CN(C(=O)c2cccnc2)CC3)c(C)c1 | -2.55% [at 12.4 µM] (inactive) | 
41 | O=C(CSc1nc2ccccc2c(=O)[nH]1)Nc1nc(-c2ccc(Br)cc2)cs1 | -13.4% (inactive) | 
42 | COC(=O)[C@@]1(Cc2ccccc2)[C@H]2c3cc(C(=O)N(C)C)n(CCSCCO)c3C[C@H]2CN1C(=O)c1ccccc1 | -0.311% (inactive) | 
43 | Cc1ccccc1NC(=O)CSC(=O)c1ccccc1 | 8.15% (inactive) | 
44 | O=C(Nc1ccccc1)/C(=C\c1ccco1)NC(=O)c1ccco1 | 39.5% (inactive) | 
